From PubChem BioAssay come the findings set out here.

In the test the target is Calmodulin-1 (Homo sapiens) (UniProt P0DP23). The experiment in a line: CALM1 binders on microarrays, EGTA buffer, profiling panel, biochemical, small-molecule microarray, Cy5-labelled CALM1 (AID 1111).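 Note: labelled calmodulin applied in Tris saline Tween buffer holding calcium plus EGTA and DTT.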 To be noted: Cy5-CALM1 binding fluorescence, higher = more signal.
In turn, `CS(=O)(=O)CCOC(=O)C1=CC(CCCO)=CC(c2ccc(CN3CCCC3)cc2)N(Cc2sc3ccccc3c2Cl)C=C1C(=O)OCCS(C)(=O)=O` (stereo not given) came in with a composite z-score of 2.26.
`CCOc1cc(C(O)C2C=CC3C(=O)NC(=O)C3N2Nc2ccc(Cl)cc2Cl)ccc1O` (stereo not given) yielded a composite z-score of -0.07.
As for `Cc1cc(C)c(C(O)C2C=CC3C(=O)N(c4ccccc4)C(=O)C3N2Nc2ccccc2F)c(C)c1` (stereo not given), the figure is 0.139.
`CCOC(=O)C[C@H]1[C@H](OC(=O)Cc2ccc3c(c2)OCO3)[C@@H](NC(=O)c2ccc3ccccc3n2)c2cc(OCCCO)ccc2N1C(=O)c1ccccc1` registered a composite z-score of 0.179.
As for `NCCCCCNC(=O)[C@@H]1C[C@@H]2C(=O)N[C@@H](CCCCN)C(=O)N2[C@@H]1c1ccc(O)cc1`, the figure is 1.44; as for `O=C(C1N=C(c2ccc(OCCCO)cc2)N(c2ccccc2)O1)N1CCCCC1` (stereo not given), 2; as for `C=CCC(OC(C)=O)[C@@H]1[C@@H](N(Cc2ccc(-c3ccccc3)cc2)C(=O)c2ccc(-c3ccccc3)cc2)c2cc(OCCCO)ccc2N1C(=O)c1ccc2ccccc2c1` (stereo not given in full), 0.493.
Under `CCCC[C@@H](O)C1=C(COC)C[C@H]2C(=O)N(Cc3ccccc3)C(=O)[C@H]2[C@H]1CO` stands -0.37; under `COc1ccc(CCNC(=O)[C@@]2(Sc3ccc(C)cc3)CC(=O)N(Cc3ccccc3C(F)(F)F)[C@@H]2c2ccc(CO)cc2I)cc1`, 0.138.
Under `CCC#CCN(Cc1ccccc1Br)[C@H](/C=C/C1CC1)[C@@H](O)Cc1ccccc1` stands -0.414; under `NCCCCCNC(=O)[C@H]1C[C@H]2C(=O)N3CCC[C@H]3C(=O)N2[C@H]1c1cccc(OCCO)c1`, 1.35.
`CC(C)[Si](C#CCCCC#N)(O[C@H](c1ccccc1)c1cn(Cc2ccccc2)nn1)C(C)C` gave a composite z-score of -0.321.
As for `CC(C)N1CC=CC23O[C@@H]4C=CCCOC(=O)C4[C@H]2C(=O)N(CCCO)[C@@H]3C1=O` (stereo not given in full), the figure is -0.544.
Under `[N-]=[N+]=Nc1ccccc1C[C@]1(C(=O)NCC(O)CO)COC(c2ccc(OCCCO)cc2)=N1` (stereo not given in full) stands 1.32; under `COCC(=C=CC[C@H](O)c1ccc(CO)o1)CCO`, -0.0876.
Under `CC(C)C(CO)N1C(=O)[C@@H]2[C@H]3C(=O)OCC=C[C@H]3OC23C=CCN(c2ccc(Cl)cc2)C(=O)[C@@H]13` (stereo not given in full) stands -0.871; under `COc1ccc([Si](C)(C)[C@H]2[C@H](CC(=O)N3Cc4ccccc4C[C@H]3CO)O[C@@]3(C(=O)N(Cc4ccc(N5CCOC5=O)cc4)c4ccccc43)[C@@H]2C)cc1`, -0.766.
As for `CCCC[C@@H](O)C1=C(COc2ccccc2)C[C@H]2C(=O)N(Cc3ccccc3)C(=O)[C@H]2[C@H]1CO`, the composite z-score was found to be 0.422.
`C[C@@H]1NC(=O)[C@@H](Cc2ccccc2)NC(=O)[C@@]23C(=O)N[C@@H](Cc4ccccc4)C2[C@H](C)[C@@]2(C)O[C@H]2C3/C=C/C/C=C\CNC1=O` (stereo not given in full): the composite z-score is -0.744.
As for `[N-]=[N+]=Nc1ccccc1C[C@]1(C(=O)NCCN2CCOCC2)COC(c2ccc(OCCCO)cc2)=N1`, the figure is 0.76.
Under `CC(C)C(CO)N1C(=O)[C@@H]2C3C(=O)OCCC/C=C\[C@H]3OC23C=CCN(c2ccc4ccccc4c2)C(=O)[C@@H]13` (stereo not given in full) stands -0.14; under `C=C(/C(=C/C[C@H](OC(=O)c1ccncc1)c1ccc(CO)o1)c1cnc2ccccc2c1)C(C)C`, 0.544; under `C=CCOC(=O)[C@@H]1[C@H]2C(=O)O[C@H](c3ccccc3)[C@H](c3ccccc3)N2[C@H](c2ccc(OCCOC(=O)[C@@H]3C[C@@H]4C(=O)N[C@@H](CCCC[N+](C)(C)C)C(=O)N4[C@@H]3c3ccc(O)cc3)cc2)[C@@]12C(=O)Nc1ccc(I)cc12`, -0.14.
As for `CCCCC(O)C1C=CC2C(=O)N(C)C(=O)C2N1N(c1ccccc1)c1ccccc1` (stereo not given), the figure is 2.06; as for `CCCC=C(CCC)[C@@H](NC(=O)c1cccs1)c1ccc(C(=O)OC)cc1`, 0.318.
Compound `Cc1ccccc1C(O)C1C=CC2C(=O)NC(=O)C2N1Nc1ccccn1` (stereo not given) had a composite z-score of -0.285.
`C=CCNC(=O)[C@@H]1[C@H]2C(=O)O[C@H](c3ccccc3)[C@H](c3ccccc3)N2[C@H](c2ccccc2OCCO)[C@@]12C(=O)N(C(=O)OCCOC)c1ccc(C#CC3(O)CCCCCC3)cc12` returned a composite z-score of 0.66.
As for `CCCNC(=O)[C@@H]1c2ccccc2C(=O)N(Cc2ccc(OC(F)(F)F)cc2)[C@H]1c1ccc(CO)cc1`, the figure is 0.222; as for `CCCNC(=O)[C@@]1(C)c2ccccc2C(=O)N(c2ccc(C)cn2)[C@H]1c1ccc(CO)cc1`, -0.474.
As for `COc1cc2c(cc1O)C(c1ccc(CN3CCCC3)cc1)N(Cc1cc3c(cc1Br)OCO3)CC2` (stereo not given), the figure is 1.47; as for `CCOC(=O)C[C@H]1[C@H](OC(=O)Cc2ccc3c(c2)OCO3)[C@@H](NC(=O)C2CCCCC2)c2cc(OCCCO)ccc2N1C(=O)c1ccccc1`, 0.379.
As for `O=C(NCc1ccc(F)cc1)[C@H]1C[C@H]2C(=O)NCC(=O)N2[C@H]1c1ccc(O)cc1`, the figure is -0.449.
Compound `CN(C)c1ccc(C(O)C2C=CC3C(=O)NC(=O)C3N2Nc2ccccn2)cc1` (stereo not given) returned a composite z-score of -0.365.
`COc1ccc([Si](C)(C)[C@@H]2[C@@H](CC(=O)N(CCO)Cc3ccccc3)O[C@]3(C(=O)N(Cc4cccc(N5CCCCC5=O)c4)c4ccccc43)[C@H]2C)cc1` displayed a composite z-score of 0.822.
The compound `CCOC(=O)C[C@H]1[C@H](OC(=O)c2ccc(C(=O)c3ccccc3)cc2)[C@@H](NC(=O)C2CCCCC2)c2cc(OCCCO)ccc2N1C(=O)c1ccc2ccccc2n1` gave a composite z-score of 0.711.
